Laboratory results: PubChem BioAssay AID488969 (Vanderbilt High Throughput Screening Facility, 2010)
Over roughly 110,000 compounds, “z-score” has its median near -0.1; the highest 2% begin near 2. The sample holds the highest values, similar compounds and a random draw of the others, so the mix is not that of the screen. Calls of active or inactive are those of the source.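 The calls were made as follows: active = z-score in the third read window above 3 or below -3; inactive = the rest.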

molecular target: Metabotropic glutamate receptor 8 (Rattus norvegicus) (UniProt P70579); assay: mGluR8 Gi/Go-coupled signaling modulation – cell-based, rat, thallium flux, HTS, primary screen (AID 488969); details: HEK293 rat mGluR8, GIRK (G protein-gated inwardly rectifying potassium channel) thallium flux, FluoZin2; at 10 µM; stronger effect = higher value; submaximal glutamate (EC20) added with thallium
Sequence (P70579 whole entry, looked up): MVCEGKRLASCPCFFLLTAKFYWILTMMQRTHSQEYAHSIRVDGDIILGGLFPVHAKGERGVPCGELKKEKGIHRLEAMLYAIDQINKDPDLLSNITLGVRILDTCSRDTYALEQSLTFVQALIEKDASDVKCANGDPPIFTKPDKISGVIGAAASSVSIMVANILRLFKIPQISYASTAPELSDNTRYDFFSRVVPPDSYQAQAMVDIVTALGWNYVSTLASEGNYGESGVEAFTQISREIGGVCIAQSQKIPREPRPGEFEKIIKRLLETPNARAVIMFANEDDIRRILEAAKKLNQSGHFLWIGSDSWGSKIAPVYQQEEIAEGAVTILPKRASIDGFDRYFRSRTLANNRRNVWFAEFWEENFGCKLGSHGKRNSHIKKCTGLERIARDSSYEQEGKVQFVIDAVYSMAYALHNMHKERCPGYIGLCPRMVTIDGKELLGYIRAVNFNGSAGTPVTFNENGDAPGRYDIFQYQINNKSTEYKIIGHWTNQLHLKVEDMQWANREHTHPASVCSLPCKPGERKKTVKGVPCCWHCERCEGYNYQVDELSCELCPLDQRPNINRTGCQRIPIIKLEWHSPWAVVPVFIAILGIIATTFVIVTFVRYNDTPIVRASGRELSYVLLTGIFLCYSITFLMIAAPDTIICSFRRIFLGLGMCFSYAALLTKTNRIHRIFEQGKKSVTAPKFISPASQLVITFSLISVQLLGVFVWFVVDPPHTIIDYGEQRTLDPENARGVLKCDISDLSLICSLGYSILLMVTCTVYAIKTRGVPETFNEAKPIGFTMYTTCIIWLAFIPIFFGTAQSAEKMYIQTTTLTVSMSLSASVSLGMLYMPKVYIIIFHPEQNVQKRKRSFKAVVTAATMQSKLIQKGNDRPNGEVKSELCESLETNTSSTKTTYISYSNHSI

Compound	z-score
O=C(c1ccccc1NS(=O)(=O)c1cccs1)N1CCCC1	0.676
Cc1cc(NC(=O)CSc2nc(C(C)C)nc3sc4c(c23)CCCC4)no1	-0.493
Cc1cc(C)cc(-n2c(SCC(=O)Nc3cccc(S(=O)(=O)NC4=NCCCCC4)c3)nc3ccccc3c2=O)c1	-0.139
Cc1cc(C(=O)NC(=S)Nc2ccccc2N2CCCC2)ccc1[N+](=O)[O-]	0.156
COc1cc(C(=S)N2CCCCC2)ccc1O	0.0785
CNc1nc2ccccc2n1/N=C/c1cccc(OC)c1OC	-1.51
COc1cccc(N2CC(C(=O)Nc3nnc(SCc4cccnc4)s3)CC2=O)c1 (stereo not drawn)	0.711
COc1cccc(NC(=O)C(Sc2nnc3ccccn23)c2ccccc2)c1 (stereo not drawn)	-0.184
COc1cccc(N=C2SC(C(=O)Nc3ccccc3F)CC(=O)N2C)c1 (stereo not drawn)	-0.119
c1ccc(N2CCN(c3c4c(nc5ncnn35)CCC4)CC2)cc1	-0.139
Cc1ccc2c(c1)N(Cc1ccncc1)C(=O)C(C)O2 (stereo not drawn)	0.33
FC(F)(F)c1cccc(-c2nnc3ccc(C(F)(F)F)cn23)c1	0.312
C/C(=N\NC(=S)Nc1cccc(C)c1)c1cccc(N)c1	3.42 (active)
CC(=O)c1cnn(-c2cc(Oc3ccc(F)cc3)ncn2)c1C	0.354
O=C(CCNS(=O)(=O)c1ccc2c(c1)CCC(=O)N2)NCc1cccnc1	-0.489
O=C1CCN(C(=O)Nc2cccc(Cl)c2)N1	-0.0566
Cc1cccc(-n2ncc3c(NCCc4ccc(S(N)(=O)=O)cc4)ncnc32)c1	8.89 (active)
CC1CCCCN1C(=O)Nc1cccc(Cl)c1 (stereo not drawn)	0.789
COc1nc(NCCc2ccc(OC)c(OC)c2)nc(OC)n1	-0.163
CC(=O)N1CCC(N(CCN2CCOCC2)C(=S)Nc2cc(C)ccc2C)CC1	-0.0971
Cn1c(=O)c2c(nc(NCc3ccc4c(c3)OCO4)n2Cc2ccccc2)n(C)c1=O	-1.09
CN1CCN(Cc2cccc(Oc3ccc(Cl)cc3)c2)CC1	4 (active)
COc1cccc(C(=O)CSc2nnnn2C)c1	-0.273

Compound	z-score
CCOc1ccc(N(CC(=O)NCC2CCCO2)C(=O)CCC(=O)Nc2ccccn2)cc1 (stereo not drawn)	-1.08
Cc1ccc2[nH]c3c(=O)n(CCC4=CCCCC4)cnc3c2c1	-0.447
COCCCNCCOCCSc1ccc(Cl)cc1	0.918
O=C1C2CCCCC2C(=O)N1c1cccc(OS(=O)(=O)c2ccccc2)c1 (stereo not drawn)	-0.275
CCn1c(NC(=O)C2CCCCC2)nc2ccccc21	0.0465
O=C1CC(c2ccc(S(=O)(=O)Nc3cc(C(F)(F)F)cc(C(F)(F)F)c3)cc2)CN1 (stereo not drawn)	0.112
O=C(Nc1cccc(Oc2ccc3c(c2)C(=O)NC3=O)c1)c1cccs1	0.83
O=C1c2ccccc2C(=O)N1CCn1c(=O)oc2ccccc21	1.56
O=C(Cn1nc(-c2ccc(Cl)cc2)c2ccccc2c1=O)Nc1cccnc1	-0.258
O=C(NCc1cccnc1)/C(=N\O)c1ccccc1	2.02
CCOc1cc(CNCCSc2nnnn2C)cc(Br)c1OCc1ccc(F)cc1	0.297
Cc1occc1C(=O)OCC(=O)Nc1ccc(F)cc1	0.794
O=c1[nH]cnc2c1nc(SCc1ccccc1)n2C1OC(CO)C(O)C1O (stereo not drawn)	1.45
Cc1ccc(C)c(NC(=S)NNC(=O)c2csc3c2CCCC3)c1	7.26 (active)
Cc1cccc(-n2c(-c3csc(C)c3)n[nH]c2=S)c1	0.189
Cc1ccc2nc(-c3ccc(N4C(=N)SC5CS(=O)(=O)CC54)cc3)sc2c1 (stereo not drawn)	2.09
CCOC(=O)N1CCC(NCCNC(=O)c2ccccc2)CC1	0.292
CCCOc1ccccc1N/C(=N/c1nc(C)cc(C)n1)NC(=O)COc1ccc(OC)cc1	0.266
CCOC(=O)CSc1c(-c2ccccc2)c2cc(Cl)ccc2[nH]c1=O	-0.516
Cc1ccccc1OCC(=O)N/N=C/c1cccn1C	2.42
CC(=C/c1ccc(C(C)C)cc1)/C=N/NC(=O)c1ccncc1	2.21
CCN(CCO)c1ncnc2c1sc1nc(CC(C)C)c3c(c12)CC(C)(C)OC3	-0.758
CCCCn1c(=O)[nH]c(=O)c2c1ncn2Cc1ccco1	-0.249

Compound	z-score
CC1=NN(C(N)=S)C(=O)C1N=Nc1ccc(C)cc1C (stereo not drawn)	13.2 (active)
CCNC(=O)NC(=O)C(C)OC(=O)C1CCN(S(=O)(=O)c2ccc(C)c(C)c2)CC1 (stereo not drawn)	-0.143
Cc1ccnc(NC(=O)c2cccs2)c1	-0.306
CCOC(=O)CN1C(=O)C2(OCCCO2)c2ccccc21	-0.0349
CCOC(=O)CSc1cc(CS(=O)(=O)c2ccccc2)nc(-c2ccccc2)n1	-0.223
Cc1ccc(NCC(=O)Nc2cccc(S(=O)(=O)N(C)C)c2)c(Cl)c1	4.79 (active)
CCCCOc1ccc(Cc2c(Cl)nc(SC)nc2N2CCOCC2)cc1	0.0392
COc1ccc(N2C(=O)CC(N3CCN(c4ccc(C(=O)c5cccnc5)cc4)CC3)C2=O)cc1 (stereo not drawn)	-0.186
COc1ccc(-c2nnc(NC(=O)c3ccc(S(=O)(=O)N4CCc5ccccc5C4)cc3)o2)cc1	9.68 (active)
O=C(OC(C(=O)NC1CCCCC1)c1ccccc1)c1ccco1 (stereo not drawn)	-0.0658
CC(=O)c1nc(N2C(=O)CC(Cc3cc(C)cc(C)c3)C2=O)sc1C (stereo not drawn)	2.19
O=C(NNC(=O)c1cc(-c2ccccc2)n(-c2ccccc2)n1)c1cccc([N+](=O)[O-])c1	6.49 (active)
CCN(CC)S(=O)(=O)c1csc(C(=O)NCc2ccccc2)c1	2.45
COc1cc(C2CC(=O)c3c(ccc4ccccc34)N2)ccc1O (stereo not drawn)	0.11
CNC(=S)N/N=C/c1c(C)nn(-c2cccc(Cl)c2)c1Cl	-0.134
CCc1ccc(-c2nc(CN3CCC(C(=O)NCCN(CC)c4ccccc4)CC3)c(C)o2)cc1	1.17
COc1ccc(N=C2SC(C(N)=O)CC(=O)N2CCc2ccc(OC)c(OC)c2)cc1 (stereo not drawn)	-0.154
CCN(CC)CCCNC(=O)c1cc(-c2cccc(Cl)c2)on1	2.64
CC(Oc1ccc(Cl)cc1Cl)C(=O)NCCN1CCOCC1 (stereo not drawn)	0.00607
Cc1ccccc1-c1nc(CN2CCC(C(=O)NCC3CCCO3)CC2)c(C)o1 (stereo not drawn)	-0.924
Cc1ccc(S(=O)(=O)c2nc(S(C)(=O)=O)sc2N(C)C)cc1	0.113
C=CCOn1c(=O)c(-c2cccs2)[n+]([O-])c2ccccc21	3.49 (active)
COc1ccc(C(C#N)N2N=C(c3ccccc3)CC2c2ccccc2)cc1OC (stereo not drawn)	0.0225

Compound	z-score
CCN(CC)c1ccc2cc(-c3nnc(-c4ccncc4)o3)c(=O)oc2c1	-1.17
Nc1[nH]c(=S)[nH]c(=O)c1-c1ccccc1	2.2
CCC(CC)NC(=O)/C=C/c1ccccc1Cl	-0.178
CCCN1C(=O)c2cccc3c(N4CCCCC4)ccc(c23)C1=O	-0.337
CCC(=O)Nc1ccc2c(c1)ncn2-c1ccc(OC)cc1	2.82
COc1ccccc1C(=O)Nn1cnc2ccccc2c1=O	0.366
CC1(C)CC(=O)C2=C(C1)Nc1cc3c(cc1C2c1ccc2c(c1)OCO2)OCO3 (stereo not drawn)	-0.639
COc1ccc(C2=CC(=O)OC3(CCCCC3)O2)cc1	-2.37
CNc1ccccc1-n1ccc(-c2ccccc2)n1	1.11
Cc1ccc(NC(=O)COn2nnc3ccc(S(=O)(=O)N(C)C)cc32)cc1F	3.29 (active)
CC(=O)c1nc(N2C(=O)CC(Cc3ccc(C)cc3)C2=O)sc1C (stereo not drawn)	-0.714
CCNc1nnc(-c2ccncc2)s1	-0.233
COc1ccc(NC(=O)C(NC(=O)CC2NC(=O)NC2=O)c2ccccc2)cc1 (stereo not drawn)	0.0457
Clc1cccc(/C=N/Nc2nc(Cl)nc3ccccc23)c1	-0.0962
Cc1ccc(S(=O)(=O)NC(C)C(c2cccs2)N2CCN(c3ccccc3)CC2)cc1 (stereo not drawn)	-0.115
Cc1cccc(CSc2cccc3cccnc23)c1	8.5 (active)
CC1CCCCN1CCCNC(=O)c1ccc2c(=O)n(CCc3ccccc3)c(=O)[nH]c2c1 (stereo not drawn)	2.93
Cc1ccsc1C(=O)NNC(=O)Nc1ccc(Cl)c(Cl)c1	-0.13
O=C1c2ccccc2C(Nc2ccc3c(c2)OCCO3)N1c1ccccn1 (stereo not drawn)	0.814
Cc1sc2ncnc(NCCc3ccc(S(N)(=O)=O)cc3)c2c1C	0.0936
Cc1oncc1C(=S)Nc1ccccc1	12.4 (active)
Cn1c(N2CCC(C(N)=O)CC2)nc2c1c(=O)n(Cc1ccc(Cl)cc1)c(=O)n2C	-0.154
CC1CCCC(NC(=O)Cn2cc3c(n2)CCCCC3)C1C (stereo not drawn)	0.237

Compound	z-score
Cn1nnc(NC(=O)COc2ccc(C3CCCCC3)cc2)n1	0.85
COc1ccc(C)c(S(=O)(=O)Nc2ccc(OCC(=O)O)cc2)c1	0.2
O=C(NCC(=O)N(Cc1ccccc1)C(C(=O)NC1CCCC1)c1cccnc1)c1ccco1 (stereo not drawn)	-0.0981
CCc1nnc(N/N=C/c2ccc(N3CCC(C)CC3)c([N+](=O)[O-])c2)n1N	-0.0832
O=C1Cc2ccccc2Sc2ccc(Cl)cc21	-0.097
CN=Cc1nc(-c2ccccc2)oc1O	1.62
COc1ccccc1OCCOc1ccc(C(=O)c2ccccc2)cc1	1.04
Cc1cc(Nc2ccccc2)nc(NCc2ccccc2)n1	2.34
CS(=O)(=O)N(CC(=O)NCCSc1ccccc1)c1ccc2c(c1)OCO2	1.46
NS(=O)(=O)c1ccc(N2N=C(c3ccccc3)CC2c2cccc(F)c2)cc1 (stereo not drawn)	0.17
COc1ccc(/C=N/n2c(=O)[nH]c3c([nH]c4ccc(C)cc43)c2=O)cc1CN1CCOCC1	-0.0345
Cc1[nH]n2c(=O)c3c(nc2c1-c1ccccc1)CCC3	-1.66
C/C(=N\NC(=S)NC(C)C)c1ccc(-n2ccnc2)cc1	-0.306
Cc1ccc(NC(=S)N2CCOCC2)cc1	-0.0267
CCCCOc1ccc(C(C)NC(=O)CCS(=O)(=O)Cc2ccccc2Cl)cc1 (stereo not drawn)	0.131
COc1cc2cnc(Cl)nc2cc1OC	-0.182
CCCN(CCC)S(=O)(=O)c1ccc(C(=O)Nc2nc(-c3ccccc3)c(C(=O)OCC)s2)cc1	-0.243
CNC(=O)c1ccc2nc(NC(C)=O)sc2c1	8.42 (active)
CCC1=NN(C(=O)c2ccc(C)cc2)C(O)(c2ccc(Br)cc2)C1 (stereo not drawn)	0.175
O=C1CC(c2cccs2)Sc2nc3ccccc3n21 (stereo not drawn)	1.16
Cc1ccc(NC(=O)CSCC#N)cc1Cl	-0.0832
